# Assay outcomes as filed in PubChem BioAssay.
# GDH-TPI counter-1 = GDH-TPI coupling enzyme inhibitors, primary screen, artefact control for M. tuberculosis FBA inhibitor project, biochemical, absorbance, full deck; 1.2% of 360,000 active; GDH-TPI coupled enzyme counterscreen, NADH absorbance; inhibition, % at 4.8 µM; in the data active means inhibition above about 30%
# BioA inh = M. tuberculosis BioA enzyme inhibitors, primary screen, biochemical, plate reader, single point, HTS; 7,8-diaminopelargonic acid synthase BioA (Mycobacterium tuberculosis); purified M. tuberculosis BioA enzyme; inhibition, % at 9.99 µM; 0.096% of 360,000 active; AID 602481, 2012; in the data active means inhibition above about 40%
# Vc quorum ag = inducers of Vibrio cholerae quorum light production without autoinducers, primary screen, BH1578 luxS cqsA deficient, single point | activation, % at 18.7 µM | 0.16% of 350,000 active | V. cholerae BH1578 lux reporter, luminescence, 6 h; in the data active means activation mostly above about 9.7%, no sharp cut-off
# FBA Mtb inh = Mtb FBA enzyme inhibitors, primary screen, biochemical, fluorescence, strain H37Rv | AID 588726, 2011 | inhibition, % at 1 µM | Fructose-bisphosphate aldolase (Mycobacterium tuberculosis (strain ATCC 25618 / H37Rv)), … | 2.3% of 360,000 active | purified M. tuberculosis FBA, fluorescence read-out
# Target sequence (P9WQA3 whole entry, looked up): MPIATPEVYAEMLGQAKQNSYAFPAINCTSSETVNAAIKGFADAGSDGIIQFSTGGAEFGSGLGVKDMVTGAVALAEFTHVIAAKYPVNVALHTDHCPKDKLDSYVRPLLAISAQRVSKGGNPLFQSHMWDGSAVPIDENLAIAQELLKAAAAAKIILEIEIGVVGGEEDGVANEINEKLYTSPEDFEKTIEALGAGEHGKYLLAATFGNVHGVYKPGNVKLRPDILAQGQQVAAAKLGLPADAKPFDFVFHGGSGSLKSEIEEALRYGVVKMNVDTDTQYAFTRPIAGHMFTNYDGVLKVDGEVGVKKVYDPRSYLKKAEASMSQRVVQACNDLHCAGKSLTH
# Mtb FBA inh conf = M. tuberculosis aldolase blockers, biochemical, fluorescence, strain H37Rv, confirmation. shares compounds with FBA Mtb inh. 78% of 5,600 active. purified M. tuberculosis FBA, fluorescence read-out. AID 651616, 2012. inhibition, % at 1 µM
# GDH-TPI counter-2 = GDH-TPI coupling enzyme inhibitors, artefact control for M. tuberculosis FBA inhibitor project, biochemical, fluorescence, high throughput; shares compounds with FBA Mtb inh; GDH-TPI coupled enzyme counterscreen; inhibition, % at 1 µM; 81% of 5,600 active; in the data active means inhibition above about 10%
# GDH-TPI DR = GDH-TPI coupling enzyme inhibitors, dose response, artefact control for M. tuberculosis FBA inhibitor project, biochemical, fluorescence, IC50; shares compounds with FBA Mtb inh; GDH-TPI coupled enzyme assay, artifact counterscreen; IC50, µM; 79% of 170 active; AID 652145, 2013; call rule not given here
# A number is an active result; n = inactive; x = no result shown; + = active, no number. A selection: hits, their analogues and other compounds. The true share with any hit is near 3%. Unless noted, no stated cut-off is given here; in the data, active means inhibition above about 27%; inactive means the rest.
SMILES,GDH-TPI counter-1,BioA inh,Vc quorum ag,FBA Mtb inh,Mtb FBA inh conf,GDH-TPI counter-2,others
COCCNC(=O)c1c(N)n(Cc2ccco2)c2nc3ccccc3nc12,n,n,n,83,76,67,
CC(C)Cn1c(N)c(C(=O)NCCN2CCOCC2)c2nc3ccccc3nc21,n,n,n,110,77,73,
Cn1c(/C=N/c2nc3ccccc3[nH]2)nc2ccccc21,n,n,n,n,x,x,
CCC(=O)N(C)C[C@H]1Oc2cc(C#CC3(O)CCCC3)ccc2S(=O)(=O)N([C@H](C)CO)C[C@@H]1C,x,n,x,x,x,x,
Cc1ccc2[nH]c(C(=O)NCCN3CCCC3)cc2c1,n,n,n,41.1,76.3,63.2,
O=C(CCC(=O)N/N=C/c1ccco1)N/N=C/c1ccco1,n,n,n,29,76,64,
CN(C)CCSc1nc(N)c2c3c(sc2n1)CN(C)CC3,n,n,n,37.7,73.0,61.7,
CN(C)c1ccc(-c2n[nH]c(=S)n2-c2ccccc2)cc1,n,n,n,n,x,x,
O=C(Nc1ccc(F)cc1)N1C[C@H]2[C@@H](c3ccccc31)[C@@H](CO)N2C(=O)c1ccccc1F,x,n,x,x,x,x,
CCN(CC)CCCNC(=O)c1cc2c(-c3cccc(OC)c3)nn(C)c2s1,n,n,n,57.7,101.5,87.2,
Cc1ccccc1N(C(=O)c1snc(C(N)=O)c1N)C(C)C(=O)NC1CCCCC1 (centres undefined),n,n,n,32,54,37,
COCC(=O)Nc1ccc2c(c1)C(=O)N(C)[C@@H]1CC[C@@H](CC(=O)NCCc3ccncc3)O[C@H]1CO2,x,n,x,x,x,x,
CCCCOc1ccc(C(=O)N/C(=C/C=C/c2ccccc2)C(=O)O)cc1,n,x,n,n,x,x,
Cc1cc(=O)oc2c(C)c(OCC(=O)N3CCN(C(=O)C4COc5ccccc5O4)CC3)ccc12 (centres undefined),n,n,n,32,136,118,
CN1C(=O)c2cc(NC(=O)c3cscn3)ccc2OC[C@H]2O[C@H](CC(=O)NCC3CC3)CC[C@H]21,x,n,x,x,x,x,
CCCC#Cc1cnc2c(c1)C(=O)N([C@H](C)CO)C[C@H](C)[C@@H](CN(C)C(=O)Cc1ccncc1)O2,x,n,x,x,x,x,
CCS(CC)=NS(=O)(=O)c1ccc(NC(C)=O)cc1,n,n,n,64,98,87,
Cc1ccc(C2N(C)C(=O)c3ccccc3N2C)cc1 (centres undefined),n,n,n,52,+,+,
CCc1cc(=O)oc2c(C)c(OC(C)C(=O)NCCCn3ccnc3)ccc12 (centres undefined),n,n,n,66,77,68,
CN(C)CC(=O)N[C@@H]1CC[C@@H](CCNC(=O)C2CCCCC2)O[C@H]1CO,x,n,x,x,x,x,
CO[C@H]1CN(C)C(=O)c2ccc(NC(=O)C3CC3)cc2OC[C@H](C)N(CC2CC2)C[C@H]1C,x,n,x,x,x,x,
Cc1ccc2nc(-c3ccc(N4C(=N)SC5CS(=O)(=O)CC54)cc3)sc2c1 (centres undefined),n,n,n,48,80,66,
COc1ccc(-c2coc3c(CN4CCCCC4C)c(O)ccc3c2=O)cc1 (centres undefined),n,x,n,77.6,69.6,45.6,
O=c1cc(C(F)F)oc2c1ccc1ccccc12,n,x,n,31,59,46,
COc1ccc(-c2nc3ccccn3c2NC2CCCCC2)cc1SC1CCCCC1,n,n,n,44.4,132.4,115.4,
CC1=C(C(=O)N2CCOCC2)C(c2ccccc2F)C2=C(CC(C)(C)CC2=O)N1 (centres undefined),n,n,n,54.5,84.0,73.0,
CCC1CCCN1Cn1cnc2c([nH]c3ccc(OC)cc32)c1=O (centres undefined),n,x,n,53.7,94.3,74.0,
COCCOC(=O)CSc1ncccc1-c1nc2cc(C)c(C)cc2[nH]1,n,n,n,30,191,156,
